FAK blocker: FAK (human) kinase inhibition. actives 0.84% (n = 97,000). biochemical FAK kinase activity assay. Q05397. inhibition, %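 (tested at 7 µM)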; in the data active means inhibition above about 19%;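 further: 0% = DMSO and 100% = reference compound high control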
GALR2 antag: antagonists of human galanin receptor 2 (GALR2). O43603. GALR2-expressing cells, antagonist mode. inhibition, % at 4 µM. actives 0.39% (n = 140,000);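 further: cells stimulated with galanin 1-16 at roughly its EC80; 0% = agonist challenge control and 100% = basal control without agonist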
Target sequence (O43603 whole entry, looked up): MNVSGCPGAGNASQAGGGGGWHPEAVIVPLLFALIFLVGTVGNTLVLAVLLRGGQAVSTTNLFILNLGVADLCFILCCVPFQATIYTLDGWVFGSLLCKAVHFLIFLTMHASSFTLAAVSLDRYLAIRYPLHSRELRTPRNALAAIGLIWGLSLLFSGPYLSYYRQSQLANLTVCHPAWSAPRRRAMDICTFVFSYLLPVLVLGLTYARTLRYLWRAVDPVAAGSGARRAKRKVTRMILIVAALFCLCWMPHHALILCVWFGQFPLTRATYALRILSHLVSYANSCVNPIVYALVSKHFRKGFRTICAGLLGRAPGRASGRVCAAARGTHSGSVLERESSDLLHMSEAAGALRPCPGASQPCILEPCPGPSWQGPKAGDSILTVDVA
GALR2 agonist: GALR2 (human) receptor agonism; O43603; activation, % (no concentration beside the values); actives 0.48% (n = 140,000); GALR2-expressing cells, agonist activation read-out; in the data active means activation above about 5%, passing the limit was not always enough;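 further: 0% = vehicle buffer wells and 100% = reference agonist at full effect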
S1P2 antag: blocks the human S1P2 receptor; O95136; cell-based S1P2 antagonist assay, inhibition at 5 uM; inhibition, % at 5 µM; actives 0.21% (n = 97,000); in the data active means inhibition above about 45%;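 further: CRE beta-lactamase reporter cells expressing human S1P2 stimulated with S1P; 0% = agonist at EC80 alone and 100% = agonist plus reference antagonist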
S1P2 agonist: S1P2 (human) receptor agonism; S1P2-expressing cell line, agonist reporter read-out; activation, % at 4.5 µM; actives 0.46% (n = 97,000); AID 729; in the data active means activation above about 16%;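 further: 0% = vehicle low control and 100% = maximal reference agonist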
SDO1 yeast rescue: sdo1-depleted yeast growth rescue; actives 0.21% (n = 140,000); z-score at 10 µM; S. cerevisiae sdo1-depleted JHY4D growth rescue, OD600 30 h; active compounds read high; pdr5 snq2 efflux-pump mutant strain;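 active means z-score above 3 at both the 24 hr and the 30 hr optical density reads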;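 further: z-score against mean and SD of all compound wells on the same plate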
GALR2 ant conf: GALR2 (human) antagonism confirmed | shares compounds with GALR2 antag | GALR2-expressing cells, antagonist mode, inhibition | inhibition, % at 4 µM | actives 60% (n = 480);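 further: cells stimulated with galanin at about its EC80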
BLA inh counter: counter-screen for GALR2 antagonists: beta-lactamase reporter inhibitors | shares compounds with GALR2 antag | CHO NFAT-BLA reporter, beta-lactamase FRET, thapsigargin-stimulated | inhibition, % at 4.2 µM | actives 36% (n = 480) | AID 867;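 active means inhibition above the mean inhibition across tested compounds plus 3 SD, cut at about 27% in these data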;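 further: 0% = 500 nM thapsigargin stimulated wells and 100% = unstimulated BSA only wells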
Numbers without * were called inactive; . = no result given. Hits are enriched below; roughly 1.9% of the tested compounds scored in any of these assays. Unless noted, no stated cut-off is given here; in the data, active means inhibition above about 27%; inactive means the rest.

SMILES | FAK blocker | GALR2 antag | GALR2 agonist | S1P2 antag | S1P2 agonist | SDO1 yeast rescue | GALR2 ant conf | BLA inh counter
Cc1nc2ccc(NS(=O)(=O)c3ccc4c(c3)OCCO4)cc2s1 | 0 | 34* | -2 | 22 | -3 | -0.59 | 26 | 13
Cc1ccc(S(=O)(=O)Nc2ccc3nc(-c4cccn4C)[nH]c3c2)cc1 | 4 | -1 | -2 | -7 | 0 | 0 | . | .
COc1ccc(C(=O)Nc2sc(C)c(-c3ccccc3)c2C#N)cc1OC | -2 | -10 | -2 | 13 | -7 | -0.48 | . | .
Cc1nc2ccc(NC(=O)c3cc(S(=O)(=O)N(C)c4ccccc4)ccc3Cl)cc2s1 | . | 37* | 4 | . | . | -0.58 | 31* | 5
Cn1c(NC(=O)c2ccccc2NC(=O)C(C)(C)C)nc2ccccc21 | 8 | -9 | 0 | 18 | -3 | -1.8 | . | .
FC(F)(F)c1ccc(Cl)c(N/N=C/c2ccc(N3CCOCC3)s2)c1 | . | 5 | 1 | . | . | -0.09 | . | .
Cn1c(-c2c(N)n(CCCc3ccccc3)c3nc4ccccc4nc23)nc2ccccc21 | -1 | 38* | 0 | 75* | -13 | -1.1 | 51* | 55*
CC1(C)CC(=O)C2=C(C1)OC(N)=C(C#N)C2c1cc2c(cc1[N+](=O)[O-])OCO2 (stereo not given) | . | 18 | -2 | . | . | -0.18 | . | .
N#CC1=C(N)Nc2nc3ccccc3n2C1c1ccc(Cl)cc1 (stereo not given) | . | 32* | -1 | . | . | -0.27 | 27* | 46*
COc1ccc(C(=O)c2cc([N+](=O)[O-])ccc2N2CCOCC2)cc1 | . | 34* | 2 | . | . | 0.74 | 28* | 49*
CCCN(CCC)CC(O)Cn1cc(/C=C/C(=O)c2cccs2)c2ccccc21 (stereo not given) | . | 53* | 1 | . | . | -1.1 | 32* | 44*
O=C(Nc1ccon1)c1sc2cc(F)ccc2c1Cl | -4 | 0 | -2 | -7 | -2 | -0.29 | . | .
Cc1ccc(NC(=O)/C=C/c2ccco2)nc1 | . | 34* | 0 | . | . | 2 | 23 | 48*
Cc1ccc(-c2oc3ccccc3c(=O)c2O)cc1 | . | 20 | 0 | . | . | -0.18 | . | .
COc1ccc(C(=O)N(c2ccccc2)C2C=CS(=O)(=O)C2)cc1 (stereo not given) | 1 | 30* | -1 | 21 | -2 | 1.1 | 22 | 0
CC1CCCCC1NC(=O)COC(=O)c1c2c(nc3ccccc13)/C(=C/c1ccco1)CC2 (stereo not given) | . | 60* | 5 | . | . | 0.04 | 37* | 48*
Cc1ccc(Cl)cc1N1CCN(C(=O)CN(C2CCCCC2)S(C)(=O)=O)CC1 | -1 | 2 | 0 | -18 | -4 | -0.93 | . | .
CC(C)[C@H](NS(=O)(=O)c1ccccc1)C(=O)OCC(=O)N1N=C(c2ccc(Cl)cc2)CC1c1ccco1 (stereo not given in full) | . | 5 | 0 | . | . | 0.04 | . | .
CCc1ccccc1N1C[C@@]23C=C[C@@H](O2)C(C(=O)OCC(C)C)[C@H]3C1=O (stereo not given in full) | 5 | -1 | -1 | 13 | -7 | 0.62 | . | .
O=C(OCCN1C(=O)c2cccc3c(N4CCOCC4)ccc(c23)C1=O)c1ccccc1Cl | . | 33* | -1 | . | . | -0.39 | 34* | 46*
O=c1c(Cl)c(NCCCO)cnn1-c1nc2ccccc2[nH]1 | -4 | 36* | -3 | 30 | -4 | -0.17 | 42* | 37*
CCOC(=O)N1CCN(C(=O)/C(=C/c2ccc(Br)cc2)NC(=O)c2ccc(OC)cc2)CC1 | . | 4 | -2 | . | . | 0.81 | . | .
COc1ccc(C2Cc3ccccc3C(=O)O2)cc1 (stereo not given) | . | 1 | 0 | . | . | -0.29 | . | .
Cc1[nH]c2ccccc2c1-c1nc2ccccc2[nH]1 | . | 42* | -2 | . | . | 1.7 | 49* | 11
C=CCc1cc(/C=N\NC(=O)CSc2nnc(CCCc3ccc(OC)c(C)c3)o2)cc(OC)c1O | 0 | 8 | -2 | -19 | -4 | 0.04 | . | .
SMILES | FAK blocker | GALR2 antag | GALR2 agonist | S1P2 antag | S1P2 agonist | SDO1 yeast rescue | GALR2 ant conf | BLA inh counter
O=C(Nc1cccc(S(=O)(=O)N2CCCC2)c1)c1ccc2c(=O)n3c(nc2c1)CCCCC3 | . | 34* | -1 | . | . | 0.66 | 14 | 11
COc1cccc(N2CCN(c3ncnc4c3[nH]c3ccc(F)cc34)CC2C)c1 (stereo not given) | 5 | 51* | -2 | 105* | -4 | -2.3 | 72* | 58*
O=C(CN(CC1CCCO1)C(=O)CCC(=O)Nc1ccccn1)NCc1ccccc1 (stereo not given) | 2 | 30* | -3 | -4 | -3 | 0.9 | 8 | 9
Cc1sc2nc(SCC(=O)NCc3ccco3)n(C)c(=O)c2c1C | 1 | -3 | -1 | 2 | -3 | -0.2 | . | .
COc1cc(C(=O)NCc2ccccc2)cc(Br)c1OC | . | 5 | 0 | . | . | 0.88 | . | .
O=C1C=CC(=O)C(C2=C3C(=O)N(CCc4ccccc4)CC(=O)N3CCC2)=C1 | . | 39* | 0 | . | . | 0.05 | 60* | 81*
O=C(COc1ccc(Br)cc1)NCCO | . | 1 | 0 | . | . | 0.67 | . | .
Cc1cc(C)c2nc(NNC(=O)c3ccc(S(=O)(=O)N4CCc5ccccc5C4)cc3)sc2c1 | . | 18 | 1 | . | . | -1.6 | . | .
c1ccc(C2CCC(N3CCNCC3)CC2)cc1 (stereo not given) | . | -16 | 1 | . | . | -0.53 | . | .
N#CC(C#N)=C1C=CC=CN1/C(=C\c1ccco1)C(=O)c1ccc(Br)cc1 | . | 65* | 0 | . | . | -2.1 | 68* | 68*
O=C1N/C(=C/c2ccc(N3CCOCC3)o2)C(=O)N1c1ccccc1 | . | 55* | 0 | . | . | -0.25 | 11 | 14
O=C(O)C1CC(=O)N(Cc2ccccc2)C1 (stereo not given) | -7 | 8 | 1 | -13 | 2 | -0.04 | . | .
O=C(CCl)N(c1ccccc1)c1c[nH]c2ccccc12 | -2 | 37* | -3 | 27 | -8 | -1.4 | 38* | 18
CCOC(=O)COc1ccc(/C=C/[N+](=O)[O-])c(OCC(=O)OCC)c1 | 1 | 27* | -2 | -13 | -1 | -0.57 | 31* | 14
CN(C)CCCN1C(=O)c2cccc3c([N+](=O)[O-])ccc(c23)C1=O | . | 56* | 1 | . | . | -2.1 | 48* | 31*
CCCCN(C)CCn1c(=S)[nH]c2ncccc2c1=O | 0 | 32* | -4 | -6 | -3 | -0.66 | 10 | -1
COc1ccccc1Nc1nc(-c2c(C)[nH]c3ccccc23)cs1 | . | 30* | 2 | . | . | -0.5 | 18 | 15
Cc1cc(N/N=C/c2cccc(Cl)c2)nc(NCc2ccccc2)n1 | . | -3 | -1 | . | . | -1.4 | . | .
COCCn1c(SCC(=O)N2CC(=O)Nc3ccccc32)nc2ccccc21 | . | 6 | 0 | . | . | 0.26 | . | .
O=c1c(O)c(-c2cccs2)oc2ccc(Cl)cc12 | 9 | 33* | -2 | 9 | -4 | -0.29 | 32* | 42*
COc1ccc(/C=C(/C(=O)c2cccs2)N2C=CC=CC2=C(C#N)C#N)cc1 | . | 38* | 3 | . | . | -0.67 | 66* | 55*
COc1ccc(/C=N/NC(=O)C(N)=O)c(OC)c1OC | . | 27* | -2 | . | . | 0.93 | 9 | 13
